Assay results taken from the supplement of paper PMC12494721.
Structures can show the parent of a compound that is named as a salt.

Tests used:
Conditions in all cases: 20 µM; incubation time: 27 h, anaerobic, 37 °C;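 for the amine columns active = adjusted P below 0.05 in both replicates with a change the same way and a mean fold change under 0.8 or over 1.25; inactive = the rest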
[1] = test system: Clostridium sporogenes DSM 1664; experiment: growth (OD595) fold change vs plate DMSO controls (fold change (ratio)); higher = more growth
Procedure, shortened: (§1)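 Growth is the fold change relative to the median of plate DMSO controls. Readings came from anaerobic mGAM cultures in 96-well plates grown for 27 h at 37 °C and read at 595 nm. They were blank-subtracted, corrected for compound background with 20 µM compound solutions in water, and converted to OD with a calibration factor of 5. Values are means of 2 biological replicates, and fold changes above 1.5 were set to NA.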

Escherichia coli IAI1 [2] = experiment: as above
Procedure, shortened: as §1

[3] = test system: Klebsiella aerogenes DSM 30053; experiment: as above
Procedure, shortened: as §1

[4] = test system: Ruminococcus gnavus DSM 108212; experiment: as above
Procedure, shortened: as §1

[5] = test system: Klebsiella aerogenes DSM 30053; experiment: fold change of Histamine concentration vs plate DMSO controls (fold change (ratio)); higher = more amine produced, active = hit call of the paper (significant change in both replicates, either direction)
Procedure, shortened: (§2)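 In 80 µL wells, cultures of four gut bacterial strains in mGAM started at OD 0.1 before a 1:1 dilution and grew anaerobically at 37 °C for 27 h. Compounds were added to 20 µM final, except sweeteners at 50 µM final. After extraction of whole cultures with cold acetonitrile/methanol plus 0.1% formic acid and centrifugation, amines were measured by LC–triple-quadrupole MS in dynamic MRM mode against external calibration curves, with within-batch drift correction. Values give fold change over DMSO controls on the same plate, averaged across 2 biological replicates.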

[6] = test system: Clostridium sporogenes DSM 1664; experiment: fold change of Tryptamine concentration vs plate DMSO controls (fold change (ratio)); higher = more amine produced, active = hit call of the paper (significant change in both replicates, either direction)
Procedure, shortened: as §2

[7] = test system: Ruminococcus gnavus DSM 108212; experiment: as above
Procedure, shortened: as §2

Escherichia coli IAI1 [8] = experiment: fold change of Putrescine concentration vs plate DMSO controls (fold change (ratio)); higher = more amine produced, active = hit call of the paper (significant change in both replicates, either direction)
Procedure, shortened: as §2

[9] = test system: Klebsiella aerogenes DSM 30053; experiment: as above
Procedure, shortened: as §2

Escherichia coli IAI1 [10] = experiment: fold change of Cadaverine concentration vs plate DMSO controls (fold change (ratio)); higher = more amine produced, active = hit call of the paper (significant change in both replicates, either direction)
Procedure, shortened: as §2

[11] = test system: Klebsiella aerogenes DSM 30053; experiment: as above
Procedure, shortened: as §2

[12] = test system: Ruminococcus gnavus DSM 108212; experiment: fold change of 2-Phenylethylamine concentration vs plate DMSO controls (fold change (ratio)); higher = more amine produced, active = hit call of the paper (significant change in both replicates, either direction)
Procedure, shortened: as §2

| Structure (SMILES) | growth [1] | growth (Escherichia coli IAI1 [2]) | growth [3] | growth [4] | fold change of Histamine concentration [5] | fold change of Tryptamine concentration [6] | fold change of Tryptamine concentration [7] | fold change of Putrescine concentration (Escherichia coli IAI1 [8]) | fold change of Putrescine concentration [9] | fold change of Cadaverine concentration (Escherichia coli IAI1 [10]) | fold change of Cadaverine concentration [11] | fold change of 2-Phenylethylamine concentration [12] |
| --- | --- | --- | --- | --- | --- | --- | --- | --- | --- | --- | --- | --- |
| CN1C(=O)CCS(=O)(=O)C1c1ccc(Cl)cc1 (configuration not stated) [Chlormezanone] | 1.13 | 0.97 | 1.02 | 0.846 | 1 (inactive) | 0.944 (inactive) | 1.05 (inactive) | 0.986 (inactive) | 1.01 (inactive) | 0.984 (inactive) | 1.01 (inactive) | 1.06 (inactive) |
| c1ccc2c(c1)OCC(C1=NCCN1)O2 (configuration not stated) [Idazoxan hydrochloride] | 1.09 | 1.01 | 1.01 | 0.978 | 1 (inactive) | 0.976 (inactive) | 0.832 (inactive) | 1.1 (inactive) | 0.998 (inactive) | 0.996 (inactive) | 0.996 (inactive) | 0.785 (inactive) |
| C#CCN(C)[C@H](C)Cc1ccccc1 [Selegiline hydrochloride] | 0.986 | 1.05 | 1.02 | 0.963 | 0.982 (inactive) | 1.11 (inactive) | 1.05 (inactive) | 1.07 (inactive) | 0.975 (inactive) | 1.03 (inactive) | 1.01 (inactive) | 1.06 (inactive) |
| c1cc2c3c(cccc3c1)CC2 [Acenaphthene] | 1.04 | 1.01 | 0.974 | 0.995 | 1.04 (inactive) | 0.986 (inactive) | 1.01 (inactive) | 1.02 (inactive) | 1.02 (inactive) | 1.03 (inactive) | 0.982 (inactive) | 1.05 (inactive) |
| COCC(C)N(C(=O)CCl)c1c(C)csc1C (configuration not stated) | 1.06 | 1.02 | 1.03 | 0.986 | 0.989 (inactive) | 1.02 (inactive) | 0.991 (inactive) | 1.01 (inactive) | 1.01 (inactive) | 0.953 (inactive) | 1.04 (inactive) | 0.941 (inactive) |
| C[C@]12CC[C@H](O)C[C@H]1CC[C@@H]1[C@@H]2CC[C@]2(C)[C@@H](C3=CC(=O)OC3)CC[C@]12O [Digitoxigenin] | 1.02 | 1.02 | 0.986 | 1 | 1.06 (inactive) | 1.05 (inactive) | 1.02 (inactive) | 1.03 (inactive) | 1.01 (inactive) | 1.01 (inactive) | 0.989 (inactive) | 1.03 (inactive) |
| CSc1nnc(C(C)(C)C)c(=O)n1N | 0.994 | 1.01 | 1 | 0.945 | 0.976 (inactive) | 0.982 (inactive) | 1.07 (inactive) | 0.945 (inactive) | 0.978 (inactive) | 0.959 (inactive) | 1.04 (inactive) | 1.13 (inactive) |
| C[N+]1([O-])[C@@H]2C[C@@H](OC(=O)[C@H](CO)c3ccccc3)C[C@H]1[C@@H]1O[C@@H]12 (some centres not stated) [Scopolamin-N-oxide hydrobromide] | 1.05 | 1.03 | 1.01 | 0.938 | 0.988 (inactive) | 1.01 (inactive) | 1.13 (inactive) | 1 (inactive) | 0.931 (inactive) | 0.991 (inactive) | 1.01 (inactive) | 1.13 (inactive) |
| CN1COCN(Cc2cnc(Cl)s2)/C1=N\[N+](=O)[O-] | 0.973 | 1.02 | 1 | 0.969 | 1.01 (inactive) | 0.906 (inactive) | 0.912 (inactive) | 1.03 (inactive) | 1.01 (inactive) | 1.03 (inactive) | 0.993 (inactive) | 0.88 (inactive) |
| CC(C)N(C(=O)COc1nnc(C(F)(F)F)s1)c1ccc(F)cc1 | 0.961 | 0.973 | 1.01 | 0.978 | 1.02 (inactive) | 1.01 (inactive) | 0.886 (inactive) | 1 (inactive) | 1 (inactive) | 1.02 (inactive) | 0.989 (inactive) | 0.832 (inactive) |
| COP(=S)(OC)Oc1nc(Cl)c(Cl)cc1Cl | 1.02 | 0.989 | 1.02 | 1.01 | 1.03 (inactive) | 0.986 (inactive) | 0.898 (inactive) | 0.986 (inactive) | 1.02 (inactive) | 0.99 (inactive) | 0.991 (inactive) | 0.866 (inactive) |
| CC(C)(C)NCC(O)c1ccccc1Cl (configuration not stated) [Tulobuterol Hydrochloride] | 0.953 | 0.972 | 0.966 | 1.11 | 0.972 (inactive) | 1 (inactive) | 1.01 (inactive) | 1.02 (inactive) | 1.02 (inactive) | 0.993 (inactive) | 1.01 (inactive) | 1.03 (inactive) |
| NC(=O)C[S+]([O-])C(c1ccccc1)c1ccccc1 (configuration not stated) [Modafinil] | 0.82 | 0.705 | 0.712 | 0.795 | 0.949 (inactive) | 1.1 (inactive) | 1.03 (inactive) | 1.01 (inactive) | 0.987 (inactive) | 0.99 (inactive) | 1 (inactive) | 1.06 (inactive) |
| CO[C@]12C[C@@H](COC(=O)c3cncc(Br)c3)CN(C)[C@@H]1Cc1cn(C)c3cccc2c13 [Nicergoline] | 0.937 | 1 | 1.03 | 0.96 | 0.955 (inactive) | 0.994 (inactive) | 0.968 (inactive) | 0.98 (inactive) | 0.99 (inactive) | 0.908 (inactive) | 1.02 (inactive) | 0.888 (inactive) |
| OC(Cn1cncn1)(c1ccc(F)cc1)c1ccccc1F (configuration not stated) | 1.15 | 1.06 | 1.01 | 0.99 | 1.01 (inactive) | 0.985 (inactive) | 0.984 (inactive) | 1.03 (inactive) | 1.02 (inactive) | 1.03 (inactive) | 0.992 (inactive) | 0.948 (inactive) |
| N#Cc1nn(-c2c(Cl)cc(C(F)(F)F)cc2Cl)c(N)c1[S+]([O-])C(F)(F)F (configuration not stated) [Fipronil] | 1.26 | 1.11 | 1.1 | 1.28 | 0.947 (inactive) | 1.05 (inactive) | 1 (inactive) | 1.03 (inactive) | 0.981 (inactive) | 1.01 (inactive) | 1 (inactive) | 1.04 (inactive) |
| CC(=O)[C@H]1CC[C@H]2[C@@H]3CC[C@H]4C[C@H](O)CC[C@]4(C)[C@H]3C(=O)C[C@]12C [Alfaxalone] | 1.12 | 1.03 | 1.02 | 1.13 | 1.06 (inactive) | 0.957 (inactive) | 0.959 (inactive) | 0.994 (inactive) | 1.06 (inactive) | 1 (inactive) | 1.02 (inactive) | 0.913 (inactive) |
| NCCCNCCSP(=O)(O)O [Amifostine] | 0.94 | 1 | 1.12 | 1.38 | 0.978 (inactive) | 1.01 (inactive) | 1.03 (inactive) | 1 (inactive) | 0.999 (inactive) | 1.01 (inactive) | 0.999 (inactive) | 1.01 (inactive) |
| O=NN(CCO)CCO [DMNA (N-nitrosodiethanolamine)] | 0.95 | 1.15 | 1 | 1.09 | 0.975 (inactive) | 0.994 (inactive) | 1.05 (inactive) | 1.03 (inactive) | 0.957 (inactive) | 0.978 (inactive) | 1.03 (inactive) | 1.08 (inactive) |
| NC(=O)CN1CC(O)CC1=O (configuration not stated) [Oxiracetam] | 0.902 | 0.994 | 0.98 | 0.915 | 1 (inactive) | 1.14 (inactive) | 1.1 (inactive) | 0.941 (inactive) | 0.865 (inactive) | 0.876 (inactive) | 1.07 (inactive) | 1.14 (inactive) |
| Cc1cccc2sc3nncn3c12 | 0.977 | 1 | 0.981 | 1 | 0.973 (inactive) | 0.982 (inactive) | 0.98 (inactive) | 0.99 (inactive) | 0.997 (inactive) | 1.03 (inactive) | 0.995 (inactive) | 0.992 (inactive) |
| CC(C)(C)c1ccc(CSc2cnn(C(C)(C)C)c(=O)c2Cl)cc1 | 0.838 | 0.995 | 1.01 | 1.13 | 1 (inactive) | 1.02 (inactive) | 0.997 (inactive) | 0.97 (inactive) | 1.01 (inactive) | 1.04 (inactive) | 1 (inactive) | 0.948 (inactive) |
| O=C(NCNC(=O)NC1C(=O)NC(=O)N1CO)NC1C(=O)NC(=O)N1CO (configuration not stated) [Imidurea] | 1.05 | 1.06 | 0.987 | 1.19 | 1.02 (inactive) | 0.998 (inactive) | 1.01 (inactive) | 1.01 (inactive) | 1 (inactive) | 1 (inactive) | 0.994 (inactive) | 1 (inactive) |
| COCc1cnc(C2=NC(C)(C(C)C)C(=O)N2)c(C(=O)O)c1 (configuration not stated) | 1.1 | 1.04 | 0.971 | 0.967 | 1.03 (inactive) | 1.11 (inactive) | 1.17 (inactive) | 0.961 (inactive) | 0.797 (inactive) | 0.852 (inactive) | 1.06 (inactive) | 1.43 (inactive) |
| Cc1cccc(C)c1NC1=NCCCS1 [Xylazine] | 1.16 | 0.985 | 0.959 | 0.87 | 1.09 (inactive) | 1.01 (inactive) | 1 (inactive) | 1.03 (inactive) | 1.02 (inactive) | 0.991 (inactive) | 0.993 (inactive) | 1 (inactive) |
| CC(C)C[C@H]1C(=O)N2CCC[C@H]2[C@]2(O)O[C@](NC(=O)[C@@H]3C=C4c5cccc6[nH]c(Br)c(c56)C[C@H]4N(C)C3)(C(C)C)C(=O)N12 [Bromocryptine mesylate] | 1.19 | 1.05 | 1.11 | 1.06 | 0.914 (inactive) | 0.868 (inactive) | 1.03 (inactive) | 1.03 (inactive) | 0.98 (inactive) | 1.04 (inactive) | 1.01 (inactive) | 1 (inactive) |
